In the OligoGym collection one finds sensor-assay potency score (higher = more potent) data, which are given here for 39 sequences.
Further: reference of the scale not given here.

The target in the first assay is DPM2. In words: pooled miR-30 sensor sort-seq; sequence = guide strand. The conditions noted are these: shRNA.
Consider TGAACAGTCCCACAAACAGGAG, for which the sensor-assay potency score (higher = more potent) is -1.56.

As for TACTTGTGGATGACATGCTGAC, the sensor-assay potency score (higher = more potent) was -0.0583.

In the case of ATGAACAGTCCCACAAACAGGA, the sensor-assay potency score (higher = more potent) was -0.342.

Sequence TTCAGCATCACATAGGAGATGA showed a sensor-assay potency score (higher = more potent) of -0.473.

The target in another assay is DPP3. The description is as above. The conditions noted are these: shRNA.
For AAGATCTCCAGCACTTGCGGGT, the sensor-assay potency score (higher = more potent) is -0.379.

Sequence TTCCTTACGCAGCAGCACCGTG yielded a sensor-assay potency score (higher = more potent) of -1.18.

On to TTGTAGTTGCCCATGTTGGAGT, for which the sensor-assay potency score (higher = more potent) is -1.16.

TTGTCCTGGATCCAGAAGCGGG had a sensor-assay potency score (higher = more potent) of -1.46.

TTGGTGTCACCAAAGGACTTGT had a sensor-assay potency score (higher = more potent) of -0.525.

TCGACCTCTTTGAAGAGCCGGG: the sensor-assay potency score (higher = more potent) is -0.473.

For TGAAGCTCTCTATATACTGGGC, the sensor-assay potency score (higher = more potent) was -0.35.

TAGTTGGGGATGTTGATGCCGG registered a sensor-assay potency score (higher = more potent) of -0.85.

As to AAGTTGGGAACAAACTTGGTGT, the sensor-assay potency score (higher = more potent) was -0.148.

In turn, TTGTCCTTCTCAAAGGTTGGGG gave a sensor-assay potency score (higher = more potent) of -0.0545.

The sequence TGTTGGAGTAAACACCCGCGGC returned a sensor-assay potency score (higher = more potent) of -1.37.

In turn, TCGTCCTGTACGAAGAGCTTGC displayed a sensor-assay potency score (higher = more potent) of -0.841.

Another assay has as its target DPP9. The description is as above. To be noted: shRNA.
Turning to TCTTCCTTTCTTCTAGCGCAGG, the sensor-assay potency score (higher = more potent) was -1.35.

Take TCGCTGTGGAAGTCGTAGGAGG: the sensor-assay potency score (higher = more potent) was -1.41.

In turn, TAGCTGACCACGTAGAGGTGGT displayed a sensor-assay potency score (higher = more potent) of -0.544.

The sequence TTATAAAAGAATAAGAATCGAC gave a sensor-assay potency score (higher = more potent) of -0.653.

For the sequence ATGTCATGAACATTGATCCAGA, the sensor-assay potency score (higher = more potent) is -1.2.

AATACTGTGTCTCTCGTTGGGG returned a sensor-assay potency score (higher = more potent) of 0.209.

The sequence TAGAGGAGGGAGTTCTCTCGGC had a sensor-assay potency score (higher = more potent) of -0.587.

TAATGTGTCTACTTCTTCCACG returned a sensor-assay potency score (higher = more potent) of 0.224.

With TTATTCACCAGCTGCACCTGGG, the sensor-assay potency score (higher = more potent) is -0.396.

As to TTAATGTGTCTACTTCTTCCAC, the sensor-assay potency score (higher = more potent) was -0.494.

As for ATGAACATTGATCCAGACGTTG, the sensor-assay potency score (higher = more potent) was -1.33.

The sequence TTTGAAGGAGTTATTCACCAGC showed a sensor-assay potency score (higher = more potent) of -0.354.

The next assay deals with DPPA5. The assay is described as above. The conditions noted are these: shRNA.
Sequence TGGAGCATCCACTTGGTCCGGA returned a sensor-assay potency score (higher = more potent) of -0.524.

In turn, TTGAGCATCCCTCGCTCCTGGC had a sensor-assay potency score (higher = more potent) of -0.972.

Sequence TCTTCGGGAACTTTCACCCACG returned a sensor-assay potency score (higher = more potent) of -0.874.

Regarding AGGGATTCGAGATCCGTCCGGG, the sensor-assay potency score (higher = more potent) is -0.916.

As for TTCGAGATCCGTCCGGGCCGAA, the sensor-assay potency score (higher = more potent) is -1.6.

For the sequence TTCGGGAACTTTCACCCACGGC, the sensor-assay potency score (higher = more potent) is -1.56.

The sequence TTTGAGCATCCCTCGCTCCTGG registered a sensor-assay potency score (higher = more potent) of -0.61.

In turn, TTTCAGGTCTTCGGGAACTTTC showed a sensor-assay potency score (higher = more potent) of -1.57.

The sequence TAAACCACGACCTCGGTGAGGT showed a sensor-assay potency score (higher = more potent) of -0.536.

As for TGTAAGGGATTCGAGATCCGTC, the sensor-assay potency score (higher = more potent) was -0.0102.

As to ATGGACTGGAGCATCCACTTGG, the sensor-assay potency score (higher = more potent) is -0.436.
